# From PubChem
# An excerpt weighted towards active compounds, which were near 3.7% of everything screened.
# PfHsp90 yeast 2 – growth inhibition of PfHsp90-expressing yeast, primary screen, antimalarial PfHsp90 inhibitor project, S. cerevisiae, BacTiter-Glo luminescence, single point, set 2 | BacTiter-Glo ATP, 48 h; yeast lacking PDR1 and PDR3 efflux regulators | inhibition, % at 9.4 µM | 0.32% of 310,000 active;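 active = every replicate shows inhibition above about 80%, whatever the replicate mean, limit read from the data; inconclusive = mean inhibition reaches the set limit but some replicate falls short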;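 also: 0% = DMSO neutral controls and 100% = 20 µM radicicol positive controls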
# tim23-1 inh – growth inhibitors of tim23-1 mutant yeast, primary screen, luminescence, uHTS; S. cerevisiae tim23-1 growth, BacTiter-Glo luminescence, 24 h; inhibition, % at 20 µM; 1.3% of 330,000 active; AID 463212, 2010;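 active = growth inhibition of the mutant yeast at or above 50%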;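 also: temperature-sensitive mutant grown at 25 °C; plate controls were DMSO-treated mutant yeast for no effect and medium wells lacking yeast for full effect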
# TIM10 inh – growth inhibitors of isogenic TIM10 control yeast, primary screen, counter-screen for tim10-1 yeast inhibitor project, luminescence, uHTS | 1.4% of 330,000 active | inhibition, % at 10 µM | AID 463195, 2010 | S. cerevisiae TIM10 strain growth, BacTiter-Glo luminescence, 24 h;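 active = inhibition of 40% or more at the single tested concentration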;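 also: wild-type TIM10 isogenic control strain grown at permissive 25 °C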
# NALP3 yeast inh – NALP3 inflammasome inhibitors in reconstituted yeast, primary screen, luminescence, uHTS; AID 2825, 2010; inhibition, % at 10 µM; 0.39% of 330,000 active; Yeast reconstituted NLRP3/ASC/caspase-1, beta-gal luminescence, 24 h;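 active = inhibition of 50% or more; inactive = inhibition below 50%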;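 also: plate controls were induced DMSO wells for no effect and uninduced yeast grown without galactose for full effect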
# tim10-1 inh – growth inhibitors of tim10-1 mutant yeast, primary screen, luminescence, uHTS; S. cerevisiae tim10-1 ts strain growth, BacTiter-Glo, 24 h; inhibition, % at 20 µM; 2.2% of 330,000 active; AID 463190, 2010;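 active = inhibition of at least 40%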;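 also: mutant grown at 25 °C; 0% = DMSO wells with yeast and 100% = wells holding no yeast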
# tim10-1 confirm – growth inhibitors of tim10-1 mutant yeast, confirmation, single concentration, luminescence, S. cerevisiae; inhibition, % at 20 µM; 56% of 7,400 active; S. cerevisiae tim10-1 ts strain growth, BacTiter-Glo, 24 h; shares compounds with tim10-1 inh;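 active = inhibition of yeast growth at or above a set limit in either of two repeat tests at 20 µM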;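 also: tim10-1 mutant grown at permissive 25 °C to find synthetic lethal compounds; 0% = DMSO yeast wells and 100% = medium wells without yeast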
# tim10 confirm – growth inhibitors of wild-type TIM10 yeast, confirmation, counter-screen for tim10-1 synthetic lethality project, single concentration, luminescence, S. cerevisiae | AID 463215, 2010 | 63% of 4,600 active | S. cerevisiae tim10 strain growth, BacTiter-Glo luminescence, 24 h | shares compounds with TIM10 inh | inhibition, % at 10 µM;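 active = inhibition of yeast growth at or above a set limit in either of two replicates at 10 µM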;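 also: this counterscreen used the strain with wild-type TIM10; 0% = yeast with DMSO and 100% = medium wells lacking yeast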
# tim23-1 confirm – tim23-1 mutant yeast growth inhibitors, confirmation, luminescence, single concentration; shares compounds with tim23-1 inh; S. cerevisiae tim23-1 growth, BacTiter-Glo luminescence, 24 h; inhibition, % at 20 µM; 83% of 4,400 active;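 active = inhibition above about 39% in either of two replicate wells at 20 µM, limit read from the data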;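 also: temperature-sensitive tim23-1 mutant grown at 25 °C; 0% = DMSO wells with yeast and 100% = medium wells without yeast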
# The depositor's hits bear a star; ? = inconclusive; . = not tested or not shown.
SMILES,PfHsp90 yeast 2,tim23-1 inh,TIM10 inh,NALP3 yeast inh,tim10-1 inh,tim10-1 confirm,tim23-1 confirm,others
CCCCN(C(=O)c1ccncc1)c1c(N)n(CCC)c(=O)[nH]c1=O,-7,1,-7,12,13,.,.,
Cc1ccnc(NC(=O)c2ccc([N+](=O)[O-])o2)c1,-24,61*,55*,-5,64*,59*,76*,tim10 confirm=3
CCn1ccnc1CN(C)Cc1cn(-c2ccc(C)cc2)nc1-c1ccc(F)cc1,18,-11,3,19,23,.,.,
O=C(OC(C(=O)O)C(OC(=O)c1ccccc1)C(=O)NCc1ccccc1)c1ccccc1 (stereo not drawn),-14,-2,4,-1,1,.,.,
COc1cccc(-n2cnc3scc(-c4cccs4)c3c2=O)c1,2,52*,28,-3,43*,42*,50*,
NC(=O)c1nccc2ccccc12,23,.,.,.,.,.,.,
CCc1ccc(C(=O)NNC(=O)c2cc(S(=O)(=O)N(C)C)ccc2N2CCCC2)cc1,3,-12,1,-4,31,.,.,
N/C(=N\OC(=O)c1ccccc1Cl)c1ccccc1,-10,57*,47*,-1,52*,55*,52*,tim10 confirm=43*
O=S1(=O)C=C(Sc2nnc(-c3ccccc3)o2)c2ccccc21,111*,57*,91*,5,94*,92*,85*,tim10 confirm=91*
O=C(O)C(Oc1ccc2c(c1)oc(=O)c1ccccc12)c1ccccc1 (stereo not drawn),-10,-7,6,9,-5,.,.,
Cc1cc2n(n1)SC(Nc1cc(Cl)ccc1Cl)N2 (stereo not drawn),-9,55*,48*,40,47*,35*,37*,tim10 confirm=45*
COc1cccc(C(c2nnnn2Cc2ccco2)N2CCN(Cc3ccccc3)CC2)c1OC (stereo not drawn),18,20,5,4,27,.,.,
c1csc(CNc2nc(-c3cccs3)nc3ccccc23)c1,-8,57*,42*,-4,51*,44*,52*,tim10 confirm=10
CCOc1ccc(OCCCC(=O)ON=C(N)c2ccccc2Cl)cc1,-6,13,15,26,10,.,.,
CC(C)c1ccc(C(O)P(=O)(OC2CCCCC2)OC2CCCCC2)cc1 (stereo not drawn),.,58*,34,-31,44*,26,46*,
COc1ccccc1Nc1nc(N)nc(CSC(=S)N2CCN(c3ccccc3)CC2)n1,-5,-7,10,11,1,.,.,
CCCCn1c(-c2cccs2)nc2nc3ccccc3nc21,.,52*,31,12,51*,36*,66*,
CCN(CC(=O)Nc1c(F)cccc1F)C(=O)Cc1n[nH]c(=O)c2ccccc12,17,-19,-4,13,2,.,.,
O=C1c2c(Br)c(Br)c(Br)c(Br)c2C(=O)N1c1ccccn1,-14,86*,69*,34,76*,75*,58*,tim10 confirm=75*
Cc1ccc(/C(N)=N/OC(=O)CCc2ccccc2)cc1,-25,75*,55*,18,46*,49*,61*,tim10 confirm=60*
CN(CCc1ccccc1)C(=O)c1cccc(NC(=O)Cc2cccc(NC(=O)C3CCN(C(=O)c4ccccc4)CC3)c2)c1,-5,.,.,.,.,.,.,
COc1ccc(Nc2nc(-c3ccccc3O)nc3ccccc23)cc1,-35,51*,33,22,46*,36*,59*,
S=C(NCc1cccs1)Nc1cccc(Cl)c1Cl,-20,56*,41*,11,50*,32*,56*,tim10 confirm=5
C[C@H](NC(=O)C1CCC(CNC(=O)[C@@H]2CCCN2C(=O)OC(C)(C)C)CC1)C(=O)O (stereo partly drawn),-22,10,-14,17,4,.,.,
Cc1cc(-c2ccccc2)nc(N/N=C/c2cccnc2)n1,16,7,20,13,6,.,.,
SMILES,PfHsp90 yeast 2,tim23-1 inh,TIM10 inh,NALP3 yeast inh,tim10-1 inh,tim10-1 confirm,tim23-1 confirm,others
S=c1[nH]nc(C2CCCCC2)n1/N=C/c1ccccc1Br,-16,52*,35,33,42*,26,63*,
CCc1cccc(C)c1NC(=S)NCc1ccc2[nH]c(C)cc2c1,-30,49,48*,2,51*,25,.,tim10 confirm=37*
COc1ccc(C(c2c(C)[nH]n(-c3ccccc3)c2=O)c2c(C)[nH]n(-c3ccccc3)c2=O)cc1OC,9,36,22,-9,37,.,.,
CCc1[nH]nc2c1C(c1ccc(C)o1)C(C#N)=C(N)O2 (stereo not drawn),.,-2,-3,5,-2,.,.,
COc1ccc2noc3c2c1C(=O)c1ccccc1-3,0,69*,39,5,61*,71*,72*,
CCOC(=O)CN1CCC(c2cc(-c3ccc(Cl)cc3)n[nH]2)CC1,27,19,-9,5,19,.,.,
CCc1ccc(C(=O)NNc2ccc(F)cc2)cc1,4,14,-43,16,-15,.,.,
O=C(c1cc(-c2ccc(O)cc2)on1)N1CCN(c2ccc(F)cc2)CC1,-11,52*,41*,27,49*,26,46*,tim10 confirm=41*
Cc1cccc(OCCCOc2cccc3cccnc23)c1C,-12,48,47*,30,46*,20,.,tim10 confirm=39*
CCn1cnc2cc(NC(=O)COc3ccc(C)cc3)ccc21,-6,.,.,.,.,.,.,
CNC(=O)c1ccsc1NC(=O)c1ccc2c(c1)CCCC2,13,63*,54*,14,49*,30*,72*,tim10 confirm=47*
CCN(C[C@H]1N[C@@](Cc2ccccc2)(C(=O)OC)[C@H]2C(=O)N(Cc3ccccc3)C(=O)[C@@H]12)C(=O)Nc1ccc(C(F)(F)F)cc1,4,70*,72*,19,76*,81*,75*,tim10 confirm=69*
Oc1c(Br)cc(Br)cc1C=NCc1ccc(F)cc1,99*,79*,19,3,51*,17,85*,
CN(Cc1ccccc1)C(=O)c1ccc([N+](=O)[O-])o1,-15,50*,75*,-1,68*,69*,64*,tim10 confirm=72*
N/C(=N\OC(=O)CCC1CCCC1)c1ccc([N+](=O)[O-])cc1,-68,30,18,-10,61*,58*,.,
CN(C)S(=O)(=O)c1cccc(NC(=O)/C=C/c2ccc(S(=O)(=O)N3CCOCC3)cc2)c1,-7,5,3,-1,2,.,.,
CCc1c(C)nc(N)n2c(SCC(=O)N3CCCC(C)C3)nnc12 (stereo not drawn),.,12,-7,11,-8,.,.,
